Measured values reported in PubChem BioAssay.
Active and inactive are the calls of the source. How the calls were made is not given here.

Target: L-lactate dehydrogenase (Plasmodium falciparum (isolate CDC / Honduras)) (UniProt Q27743)
Assay: PfLDH activity inhibition – cell lysate, 3D7 strain, counter-screen for P. falciparum growth inhibition project (AID 2304);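 further: 0% = vehicle and 100% = reference inhibitor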
Settings: P. falciparum 3D7 crude extract, LDH APAD/NBT absorbance; at 2 µM; active compounds read high

Sequence of L-lactate dehydrogenase (Plasmodium falciparum (isolate CDC / Honduras)) (Q27743 whole entry, looked up): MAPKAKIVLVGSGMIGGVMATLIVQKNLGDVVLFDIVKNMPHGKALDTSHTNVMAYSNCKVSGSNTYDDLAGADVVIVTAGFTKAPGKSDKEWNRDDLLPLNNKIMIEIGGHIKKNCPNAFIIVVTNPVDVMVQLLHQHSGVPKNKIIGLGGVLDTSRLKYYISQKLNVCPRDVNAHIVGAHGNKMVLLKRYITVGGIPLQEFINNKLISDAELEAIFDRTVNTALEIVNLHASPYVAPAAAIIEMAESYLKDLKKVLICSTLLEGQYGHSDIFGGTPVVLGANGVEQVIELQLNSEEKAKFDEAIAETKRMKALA

Structure (SMILES) | inhibition
COc1cc(OC)c2c(c1Cl)O[C@]1(C2=O)C(=O)C(Cc2ccccc2)(Cc2ccccc2)C(=O)C[C@H]1C | -3% (inactive)
CCC(CN1C(=O)C(c2ccccc2)(c2ccccc2)N=C1N)c1ccccc1 (stereo not given) | -2% (inactive)
Cc1cc(N[C@@H](Cc2ccccc2)C(=O)NCc2cccc(F)c2)nc(Nc2ccccc2)n1 | 5% (inactive)
Fc1ccc2c(NN=Cc3ccccc3)ccnc2c1 | 2% (inactive)
CC(C)CCNC(=O)C1Cc2c([nH]c3cc(Br)ccc23)C2(CCN(CCc3ccccc3)CC2)N1 (stereo not given) | -1% (inactive)
Cc1cccnc1CNc1nccc2c(C)c(C)[nH]c12 | 0% (inactive)
CC(C)(C)c1ccc(CN2CCC(NC(=O)c3ccc(-c4cccc(Cl)c4)s3)CC2)cc1 | 5% (inactive)
O=C(/C=C/c1ccc(Cl)c(Cl)c1)N1CCC(CNCc2cccc3cc[nH]c23)CC1 | -2% (inactive)
Cc1cccc2[nH]c(-c3cccc(-c4ccc(NC(=O)c5cccc(C(N)=O)c5)cc4)c3)nc12 | 4% (inactive)
CCN1CCN(CCCNc2ccnc3cc(Cl)ccc23)CC1 | 2% (inactive)
Cc1cc(-c2cccc(CNC3CCN(C)CC3)c2)ccc1S(=O)(=O)NC1CCC1 | 3% (inactive)
CCOc1c(CNCCCNc2cc(=O)c3ccccc3[nH]2)cc(Br)cc1OC | -9% (inactive)
CCCCCCCCCc1c(C)[nH]c2ccccc2c1=O | 7% (inactive)
COc1ccc2nccc([C@@H](O)CN3CCC(NCc4cn5cc(F)ccc5n4)CC3)c2c1 | -5% (inactive)
CCCN1CCN(Cc2ccc(C(=O)Nc3ccc(Cl)cc3)cc2)CC1 | -2% (inactive)
Cc1ccc(NC(=O)Nc2ccc(Cn3ncc(N4CCCNCC4)c(Cl)c3=O)cc2)cc1 | -1% (inactive)
COc1ccc(-c2nc(NC(=O)CSc3ccc([N+](=O)[O-])cc3)sc2C)cc1 | -1% (inactive)
CC(=O)N(Cc1nc(-c2cc(Cl)c(Cl)s2)cs1)c1c(C)cccc1C | 3% (inactive)
COc1cc(CNc2ccc(N3CCCC3)cc2)cc(Cl)c1OC | 1% (inactive)
CC(C)(C)C(Cn1ccnc1)NCc1cn[nH]c1-c1ccc(-c2ccccc2)cc1 (stereo not given) | -2% (inactive)

Structure (SMILES) | inhibition
CCCCCN1CCCC(CNS(=O)(=O)c2ccc(C(=O)Nc3ccc(C(F)(F)F)cc3)cc2)C1 (stereo not given) | -2% (inactive)
Oc1ccc2[nH]c(-c3ccc(OC(F)(F)F)cc3)nc2c1CNC1CCCC1 | 0% (inactive)
COc1ccc2nccc([C@@H](O)CN3CCC(NCc4cc5cc(Cl)ccc5[nH]4)CC3)c2c1 | 5% (inactive)
COC[C@H]1CCCN1Cc1ccc(-c2ccc(-c3nc4ccccc4[nH]3)s2)cc1 | -2% (inactive)
CN(C)c1ccc(-c2csc(C(=O)NC3CCN(Cc4ccc(C(C)(C)C)cc4)C3)c2)cc1 (stereo not given) | -1% (inactive)
Cc1[nH]c(C)c(-c2ccc(-c3ccc(OC(F)(F)F)cc3)nc2)c(=O)c1Cl | -6% (inactive)
COc1ccc(CN2CCCN(Cc3cccc(C(=O)Nc4ccc(C)c(F)c4)c3)CC2)cc1 | -3% (inactive)
Cc1cc(N[C@@H](CC(C)C)C(=O)NCCOc2ccccc2)nc(NCC2CCCCC2)n1 | -1% (inactive)
COc1cc(OC)cc(C(=O)Nc2nc(-c3ccccn3)cs2)c1 | 1% (inactive)
CN(C)c1ccc(-c2ccc(C(=O)NC3CCN(Cc4cccc(C(F)(F)F)c4)CC3)s2)cc1 | 0% (inactive)
COc1ccc(OCC(=O)Nc2nc(-c3ccc(OC)cc3)c(C)s2)cc1 | -6% (inactive)
Cc1cc(N[C@@H](Cc2ccccc2)C(=O)Nc2ccccc2)nc(NCCc2ccccn2)n1 | -1% (inactive)
CCN(CCCN1CCCCC1)c1cc(C)nc(Nc2ccc(Br)cc2F)n1 | -6% (inactive)
CN=C(NC)c1cccc(NC(=O)C=Cc2ccc(C=CC(=O)Nc3cccc(C(=NC)NC)c3)cc2)c1 | 2% (inactive)
CC(=O)NC1=NC(C)(C)N(OCCCOc2ccc(Cl)c(Cl)c2)C(NC(C)=O)=N1 | 0% (inactive)
CC1c2cccc(O)c2CCN1CCc1ccc(Cl)c(Cl)c1 (stereo not given) | -1% (inactive)
CC1CCCN(C(=O)c2cc(-c3ccccn3)nc3c(Cl)cccc23)C1 (stereo not given) | -5% (inactive)
CCc1cn2c3c(cc(C(=O)N[C@@H](Cc4ccccc4)[C@H](O)CNC4CCCCC4)cc13)N(CC)S(=O)(=O)CC2 | -5% (inactive)
COc1ccc2ncc(Cl)c(CCN3CC[C@@H](CNCc4cc5c(cn4)OCS5)C3)c2n1 | 3% (inactive)
COc1ccc2nccc(N3CCC(CCNCc4cc5c(cn4)OCCO5)CC3)c2c1 | 6% (inactive)

Test system: not listed separately
Assay: inhibition of 3D7 malaria parasite growth – strain 3D7 (AID 2306);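 further: 0% = DMSO wells and 100% = chloroquine plus artemisinin control wells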
Settings: P. falciparum 3D7 erythrocytic growth, LDH absorbance, 72 h; at 2 µM; active compounds read high

Structure (SMILES) | growth inhibition
COc1cc(OC)c2c(c1Cl)O[C@]1(C2=O)C(=O)C(Cc2ccccc2)(Cc2ccccc2)C(=O)C[C@H]1C | 90% (active)
CCC(CN1C(=O)C(c2ccccc2)(c2ccccc2)N=C1N)c1ccccc1 (stereo not given) | 98% (active)
Cc1cc(N[C@@H](Cc2ccccc2)C(=O)NCc2cccc(F)c2)nc(Nc2ccccc2)n1 | 100% (active)
Fc1ccc2c(NN=Cc3ccccc3)ccnc2c1 | 100% (active)
CC(C)CCNC(=O)C1Cc2c([nH]c3cc(Br)ccc23)C2(CCN(CCc3ccccc3)CC2)N1 (stereo not given) | 97% (active)
Cc1cccnc1CNc1nccc2c(C)c(C)[nH]c12 | 100% (active)
CC(C)(C)c1ccc(CN2CCC(NC(=O)c3ccc(-c4cccc(Cl)c4)s3)CC2)cc1 | 99% (active)
O=C(/C=C/c1ccc(Cl)c(Cl)c1)N1CCC(CNCc2cccc3cc[nH]c23)CC1 | 85% (active)
Cc1cccc2[nH]c(-c3cccc(-c4ccc(NC(=O)c5cccc(C(N)=O)c5)cc4)c3)nc12 | 100% (active)
CCN1CCN(CCCNc2ccnc3cc(Cl)ccc23)CC1 | 101% (active)
Cc1cc(-c2cccc(CNC3CCN(C)CC3)c2)ccc1S(=O)(=O)NC1CCC1 | 101% (active)
CCOc1c(CNCCCNc2cc(=O)c3ccccc3[nH]2)cc(Br)cc1OC | 80% (active)
CCCCCCCCCc1c(C)[nH]c2ccccc2c1=O | 97% (active)
COc1ccc2nccc([C@@H](O)CN3CCC(NCc4cn5cc(F)ccc5n4)CC3)c2c1 | 96% (active)
CCCN1CCN(Cc2ccc(C(=O)Nc3ccc(Cl)cc3)cc2)CC1 | 94% (active)
Cc1ccc(NC(=O)Nc2ccc(Cn3ncc(N4CCCNCC4)c(Cl)c3=O)cc2)cc1 | 84% (active)
COc1ccc(-c2nc(NC(=O)CSc3ccc([N+](=O)[O-])cc3)sc2C)cc1 | 101% (active)
CC(=O)N(Cc1nc(-c2cc(Cl)c(Cl)s2)cs1)c1c(C)cccc1C | 98% (active)
COc1cc(CNc2ccc(N3CCCC3)cc2)cc(Cl)c1OC | 100% (active)
CC(C)(C)C(Cn1ccnc1)NCc1cn[nH]c1-c1ccc(-c2ccccc2)cc1 (stereo not given) | 98% (active)

Structure (SMILES) | growth inhibition
CCCCCN1CCCC(CNS(=O)(=O)c2ccc(C(=O)Nc3ccc(C(F)(F)F)cc3)cc2)C1 (stereo not given) | 94% (active)
Oc1ccc2[nH]c(-c3ccc(OC(F)(F)F)cc3)nc2c1CNC1CCCC1 | 99% (active)
COc1ccc2nccc([C@@H](O)CN3CCC(NCc4cc5cc(Cl)ccc5[nH]4)CC3)c2c1 | 99% (active)
COC[C@H]1CCCN1Cc1ccc(-c2ccc(-c3nc4ccccc4[nH]3)s2)cc1 | 95% (active)
CN(C)c1ccc(-c2csc(C(=O)NC3CCN(Cc4ccc(C(C)(C)C)cc4)C3)c2)cc1 (stereo not given) | 99% (active)
Cc1[nH]c(C)c(-c2ccc(-c3ccc(OC(F)(F)F)cc3)nc2)c(=O)c1Cl | 95% (active)
COc1ccc(CN2CCCN(Cc3cccc(C(=O)Nc4ccc(C)c(F)c4)c3)CC2)cc1 | 83% (active)
Cc1cc(N[C@@H](CC(C)C)C(=O)NCCOc2ccccc2)nc(NCC2CCCCC2)n1 | 97% (active)
COc1cc(OC)cc(C(=O)Nc2nc(-c3ccccn3)cs2)c1 | 97% (active)
CN(C)c1ccc(-c2ccc(C(=O)NC3CCN(Cc4cccc(C(F)(F)F)c4)CC3)s2)cc1 | 96% (active)
COc1ccc(OCC(=O)Nc2nc(-c3ccc(OC)cc3)c(C)s2)cc1 | 100% (active)
Cc1cc(N[C@@H](Cc2ccccc2)C(=O)Nc2ccccc2)nc(NCCc2ccccn2)n1 | 97% (active)
CCN(CCCN1CCCCC1)c1cc(C)nc(Nc2ccc(Br)cc2F)n1 | 95% (active)
CN=C(NC)c1cccc(NC(=O)C=Cc2ccc(C=CC(=O)Nc3cccc(C(=NC)NC)c3)cc2)c1 | 98% (active)
CC(=O)NC1=NC(C)(C)N(OCCCOc2ccc(Cl)c(Cl)c2)C(NC(C)=O)=N1 | 96% (active)
CC1c2cccc(O)c2CCN1CCc1ccc(Cl)c(Cl)c1 (stereo not given) | 102% (active)
CC1CCCN(C(=O)c2cc(-c3ccccn3)nc3c(Cl)cccc23)C1 (stereo not given) | 86% (active)
CCc1cn2c3c(cc(C(=O)N[C@@H](Cc4ccccc4)[C@H](O)CNC4CCCCC4)cc13)N(CC)S(=O)(=O)CC2 | 98% (active)
COc1ccc2ncc(Cl)c(CCN3CC[C@@H](CNCc4cc5c(cn4)OCS5)C3)c2n1 | 99% (active)
COc1ccc2nccc(N3CCC(CCNCc4cc5c(cn4)OCCO5)CC3)c2c1 | 100% (active)
